Results from ChEMBL document CHEMBL1201862, “PubChem BioAssay data set” (2004).
About 4,000 (6.9%) of roughly 58,000 sequences were called active. Rule as the data show it: active = GI50 up to about 1.1 µM and inactive = higher. Only a sample is shown. Measured potencies and affinities stand elsewhere.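 How tested: cells in 96-well plates exposed to compound for 48 hours at five concentrations. At the GI50, growth is halved.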

Test system: SF-295
Experiment: NCI tumour cell line growth inhibition, 48 h

| Substance | GI50 [µM] |
| --- | --- |
| mu-(1,7-nanodiamine-N,N')bis-(cis-aminedichloroplatimum (II)), CHEMBL2146215 | 14.3 |
| [Bis(aminomethyl)tetramethylenesilane]dichloropaltinum(II), CHEMBL2146205 | 27.7 |
| [Bis(aminomethyl)pentamethylenesilane]tetrachloropaltinum(IV), CHEMBL2146204 | 3.3 |
| [Bis(aminomethyl)dimethylsilane]tetrachloroplatinum(IV), CHEMBL2146190 | 4.39 |
| [Bis(aminomethyl)pentamethylenesilane]dichloropaltinum(II), CHEMBL2146202 | 2.65 |
| cis-Bis[[(trimethylsilyl)methyl]amino]tetrachloroplatinum(IV), CHEMBL2146191 | 13.7 |
| [Bis(aminomethyl)tetramethylenesilane]tetrachloropaltinum(IV), CHEMBL2146189 | 5.25 |
| [Bis(aminomethyl)ethylmethylsilane]tetrachloroplatinum(IV), CHEMBL2146192 | 3.17 |
| [Bis(aminomethyl)dimethylsilane]dichloroplatinum (II), CHEMBL2146201 | 11.9 |
| CISPLATIN, CHEMBL11359 | 0.912 |
| [Bis(aminomethyl)diethylsilane]tetrachloroplatinum(IV), CHEMBL2146203 | 3.37 |
